This excerpt belongs to a sample that is enriched for hits.
CBX7 AlphaScr = CBX7 chromodomain binding inhibitors, primary screen, biochemical, AlphaScreen | 66,000 compounds, 1.1% hits | normalised signal (fraction of DMSO) (no concentration beside the values) | AlphaScreen His6-CBX7 / biotin-H3K27me3 peptide binding; stronger effect = lower value; in the data active means normalised signal below about 0.5
Target sequence (O95931 whole entry, looked up): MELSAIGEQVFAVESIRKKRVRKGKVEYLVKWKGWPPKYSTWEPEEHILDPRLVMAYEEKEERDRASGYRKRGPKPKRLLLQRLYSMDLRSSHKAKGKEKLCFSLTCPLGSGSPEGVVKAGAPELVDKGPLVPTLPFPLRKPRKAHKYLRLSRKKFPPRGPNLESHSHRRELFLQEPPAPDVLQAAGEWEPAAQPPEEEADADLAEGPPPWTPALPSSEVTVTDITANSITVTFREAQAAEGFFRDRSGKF
Hits are given with their value; . = inactive.

SMILES	CBX7 AlphaScr
COc1ccc(NCC(O)Cn2c(C)c(C)c3ccccc32)cc1 (stereo not given)	.
COc1ccc(-c2c(C)nn3c(NCc4ccccn4)cc(C)nc23)cc1OC	0.394
C=CCc1cc(C)ccc1OCC(O)CN1CCCCC1 (stereo not given)	.
COc1ccc(-c2nn(C)c3sc(C(=O)NCCCN4CCC(C)CC4)cc23)cc1OC	.
Cc1ccc(CNC(=O)C2CCCN(C(=O)c3cc4sccc4n3C)C2)cc1 (stereo not given)	.
CCC(C)NC(=O)c1ccc2nc(N3CCC(C)CC3)sc2c1 (stereo not given)	.
Cc1ccc2nc(-c3ccccn3)c(Nc3ccc4c(c3)OCO4)n2c1	0.0299
Cc1ccc2c(c1)C(c1ccc(F)cc1)N(C(=O)CCc1ccccc1)CC(=O)N2 (stereo not given)	.
CCc1ccc(NC(=O)N(CCN2CCOCC2)Cc2ccc3c(c2)CCCN3CC)cc1	.
COc1ccccc1C(CCNCc1ccc2c(c1)OCO2)c1ccc2c(c1)OCO2 (stereo not given)	.
Cc1ccc(NC(=O)Cn2nc(Cc3cccnc3)c3ccccc3c2=O)nc1	.
CCN(CCNC(=O)c1cc(-c2cccnc2)nc2ccccc12)c1ccccc1	0.474
Cc1ccc(C(=O)CC2(O)C(=O)N(Cc3ccc(Cl)cc3)c3ccccc32)cc1 (stereo not given)	.
CCC(=C(c1ccc(OC)cc1)c1ccc(OC)cc1)c1cn(CCN(C)C)c2ccccc12	0.32
CN(C)c1ccc(Nc2nc(-c3ccccc3Cl)nc3ccccc23)cc1	0.3
O=C(Nc1ccccc1C(F)(F)F)c1cc(-c2cccs2)on1	.
COCCNS(=O)(=O)c1ccc2c(c1)CCN2C(C)=O	.
CCC(=O)N1CCc2cc(S(=O)(=O)N(CC)CC)ccc21	.
CCOc1ccc2nc(N3CCCC(C(=O)N4CCN(Cc5ccccc5)CC4)C3)sc2c1 (stereo not given)	.
Cc1cc(C)c(OCC(=O)Nc2c(C(=O)c3ccc(Br)cc3)oc3ccccc23)c(C)c1	.
CCc1ccc(-c2csc(NC(=O)c3ccc(S(=O)(=O)N4CCc5ccccc54)cc3)n2)cc1	.
COc1ccccc1Nc1nc(-c2sc(NC(C)=O)nc2C)cs1	.
Fc1ccc(C(c2ccccc2)N2CCN(CCCc3c[nH]c4ccccc34)CC2)cc1 (stereo not given)	.
CCc1ccc(NC(=O)c2cccc3c2C(=O)N(c2ccc(OC)cc2)C3)cc1	.
COc1ccc(NC(=O)c2c(NCc3cccnc3)sc3c2CCC(C)C3)c(OC)c1 (stereo not given)	0.462
SMILES	CBX7 AlphaScr
CCCCN(CC)S(=O)(=O)c1ccc(C(=O)Nc2ccccc2-c2nc3ccccc3s2)cc1	.
CCCCN(CC)S(=O)(=O)c1ccc(C(=O)Nc2nc(-c3ccccn3)cs2)cc1	0.477
CCc1nc2ccccc2c(NC(=O)CN2CCN(C)CC2)c1C	0.0535
Cc1ccc(CNC(=O)C2CCCN(Cc3nc(-c4ccc(Cl)cc4)oc3C)C2)cc1 (stereo not given)	.
CC1=C(C(=O)Nc2cccc(C)n2)C(c2cccnc2)C2=C(CC(C)(C)CC2=O)N1 (stereo not given)	.
COCCNC(=O)c1nc(-c2cccc(C)c2)oc1C	.
CCCCNC(=O)c1cc(Sc2ccc(C)cc2)nc2ccccc12	.
CCOC(=O)c1cnc2c(OC)cccc2c1NCC(C)O (stereo not given)	.
CC(C)n1cnc2cc(NCc3nc4ccccc4n3C)ccc21	.
Cc1ccc2c(c1)Oc1cc([N+](=O)[O-])cc(Oc3ccc(Cl)cc3)c1C(=O)N2	0.2
CC(=O)Nc1ccc(Nc2nc(-c3sc(NC(C)=O)nc3C)cs2)cc1	.
CCC(=C(c1ccc(OC)cc1)c1ccc(OC)cc1)c1cn(CCCN(C)C)c2ccccc12	0.273
COC(CNC(=O)c1cc(Nc2cc(C)ccc2C)nc2ccccc12)OC	.
COc1ccc(NC(=O)C(=O)NCCc2ccccc2)cc1OC	.
O=C(CSc1nnnn1-c1ccccc1)Nc1ncccn1	0.134
COc1ccc(-c2nc3ccccc3c(C(=O)Nc3cccc(Cl)c3C)c2C)cc1	.
COc1cc(OC)cc(-c2nc(-c3ccccc3)c(-c3ccc(Cl)cc3)[nH]2)c1	.
CCN(CCCNC(=O)C1CC(=O)N(CCc2ccccc2)C1)c1cccc(C)c1 (stereo not given)	.
CCc1cc(-c2[nH]ncc2-c2ccc(F)cc2)c(O)cc1OC	.
CCc1nnc(NC(=O)c2ccc(S(=O)(=O)N3CCCCC3C)cc2)o1 (stereo not given)	.
COc1ccc(Br)cc1CNC(=O)Cc1cn(C)c2ccccc12	.
CC(=O)Nc1ccc(Oc2cc([N+](=O)[O-])cc3c2C(=O)Nc2ccccc2O3)cc1	.
Cc1ccc(-n2c(Cc3cccn3C)nnc2SCC(=O)Nc2c(C)cc(C)cc2C)cc1	.
O=C(Nc1cccc2cccnc12)c1ccccc1O	.
Cc1ccccc1-c1noc(-c2cc(-c3ccncc3)nc3ccccc23)n1	.
SMILES	CBX7 AlphaScr
COc1ccc2nc(SCC(=O)Nc3ccc(NC(C)=O)cc3)[nH]c2c1	.
CCOCCCNC(=O)C1CCCN(c2nc3ccc(OCC)cc3s2)C1 (stereo not given)	.
CCCN(CCC)S(=O)(=O)c1ccc(C(=O)Nc2nnc(-c3cccs3)o2)cc1	.
COc1ccc(Nc2nc(N3CCCC3)c3ccccc3n2)cc1	0.49
CCCCn1cnc2cc(NCc3cccc(OC)c3)ccc21	0.36
CC(=O)Nc1nc(C)c(-c2csc(Nc3ccc(Br)cc3)n2)s1	.
COc1cccc(-c2nn(C)c3sc(C(=O)Nc4ccc(F)cc4Cl)cc23)c1	.
COC(=O)c1c[nH]n2c(NC3CCC(C)CC3)c(-c3ccc(OC)c(OC)c3)nc12 (stereo not given)	0.269
COc1ccc(-n2ccnc2SCC(=O)Nc2cccc(C)c2)cc1	.
CCOc1ccc(C2C(N3C(=O)c4ccccc4C3=O)C(=O)N2c2ccc(Br)c(C)c2)cc1 (stereo not given)	.
O=C(Nc1nc(-c2ccc(Br)cc2)cs1)c1ccc(Cl)cc1Cl	.
CCOc1cc2c(cc1OCC)C(c1ccc(F)c(OC)c1)NCC2 (stereo not given)	.
CCn1c(C2CC(=O)N(c3cccc(C)c3C)C2)nc2ccccc21 (stereo not given)	.
COc1ccc(OC)c(NC(=O)CSc2nccn2-c2ccc(F)cc2)c1	0.48
Clc1ccc2nc(N3CCOCC3)nc(-c3ccccc3)c2c1	.
CC(=O)Nc1ccc(S(=O)(=O)Nc2cccc3cccnc23)cc1	0.045
CCOC(=O)c1cc(-c2ccc3c(c2)OCO3)no1	.
CCCCCCNC(=O)c1c[nH]c2ccc(S(=O)(=O)N(C)c3ccc(CC)cc3)cc2c1=O	.
CCc1ccc(NC(=O)Cn2cc(S(=O)(=O)c3ccc(Cl)cc3)c(=O)c3cc(C)ccc32)cc1	.
Cc1ccc(-c2nc3ccccn3c2Nc2ccc3c(c2)OCO3)cc1	0.35
Cc1ccc(Nc2c(-c3ccc(N4CCOCC4)cc3)nc3cc(C)ccn23)cc1	.
CC(=O)Nc1ccc(Nc2nc(-c3ccccc3)cs2)cc1	.
CCN1CCN(c2cc(C)c3cc(NC(=O)c4ccccc4Cl)ccc3n2)CC1	.
COc1ccc(OCC(O)Cn2c(=N)n(CCN3CCOCC3)c3ccccc32)cc1 (stereo not given)	.
Cc1ccc(NC2c3ccccc3C(=O)N2Cc2ccccc2)cc1 (stereo not given)	.
SMILES	CBX7 AlphaScr
Cc1c(C(=O)N2CCN(c3ccccc3F)CC2)sc2ncnc(N3CCC(C)CC3)c12	.
COc1ccc(S(=O)(=O)NCCc2c(C)[nH]c3ccc(C)cc23)c2ccccc12	.
Cc1nn(-c2ccccc2)c(Cl)c1C(=O)Nc1ccc(C2CCCCC2)cc1	.
CCC(C(=O)NCCCN1CCOCC1)n1ncc2ccccc21 (stereo not given)	.
CCOC(=O)c1c(NC(=O)c2cc(Cl)ccc2OC)sc2c1CCC(C)C2 (stereo not given)	.
COc1ccc(NC2c3ccccc3C(=O)N2c2ccc(Cl)cc2)cc1OC (stereo not given)	.
Cc1ccc(Nc2nc(-c3c(C)nc4ccccn34)cs2)cc1	.
CCn1cnc2cc(NCc3ccccc3Cl)ccc21	.

Source: PubChem
